Records with an inconclusive call do not appear. Entries that show only a call come without a potency. Active and inactive are the calls of the source. Calls come from the whole dose curve; as a rule, active = well fitted inhibition curve with a large enough effect; inconclusive = small, poorly fitted or top-dose-only effect; inactive = no such curve, though single readings can be large or run the other way.
Test: qHTS for Hypoxia signaling pathway (HIF-1) antagonists against the NCATS CANVASS Library (AID 1347374); note: nearly all actives have a fitted effect of over 60% in size
Conditions: HRE-bla ME-180 cells, HIF-1 beta-lactamase reporter, CoCl2; series mostly up to 38.3 µM
Text: Natural products and their derivatives continue to be wellsprings of nascent therapeutic potential. However, many laboratories have limited resources for biological evaluation, leaving their previously isolated or synthesized compounds largely or completely untested. To address this issue, the Canvass library of natural products was assembled (https://tripod.nih.gov/canvass), in collaboration with academic and industry researchers, for quantitative high-throughput screening (qHTS) across a diverse set of cell-based and biochemical assays. […] We collected pure natural products to circumvent deconvolution and structure elucidation due to time and resource limitations. The library was formatted into 1536-well plates and evaluated in 50 qHTS (in an 11-pnt concentration series) bioassays with broad scope of disease-relevant mechanisms. The resulting data set from 50 different assays was then systematically analyzed to identify overall trends and specific natural products with interesting biological activities. Reported herein are the results of each individual qHTS and their corresponding assay protocol. During hypoxic conditions, the cellular responses are regulated in large part through the activation of the heterodimeric transcription factor called hypoxia-inducible factor-1 (HIF-1). The assay used is a beta-lactamase reporter gene under control of the hypoxia responsive element (HRE) that has been stably integrated into ME-180 cells. This assay identifies inducers of the HIF-1-signaling pathway. The cytotoxicity of the compound library against HRE-bla ME-180 cell line was tested in parallel by measuring cell viability using CellTiter-Glo assay (Promega, Madison, WI) in the same assay wells. The compounds were also tested for auto fluorescence that may interfere with the biological target readout resulting in potential false positives and/or negatives. National Center for Advancing Translational Sciences (NCATS), Rockville, MD National Institute of Health (NIH), Bethesda, Maryland
HIF-1 antagonist assay protocol: 1. HRE-bla ME-180 cells were dispensed at 2,000 cells per well in 5 uL of assay medium containing 0.5% dialyzed FBS into black wall/clear-bottom 1536-well plates using a Multidrop Combi (Thermo Scientific, Waltham, MA) dispenser. 2. After the assay plates were incubated at 37C and 5% CO2 for 5 hrs, 23 nL of compounds dissolved in DMSO, positive controls or DMSO only was transferred to each well of the assay plate using a Pintool station (Kalypsys, San Diego, CA). 3. One microliter of 60 uM CoCl2 (which enhance the stability of HIF-1alpha) or 1 uL of assay medium was added to the wells using BioRAPTR dispenser. 4. The assay plates were then incubated at 37C and 5% CO2 for 17 hrs. 5. One microliter of CCF4 dye was added the assay plate and incubated at room temperature for 2 hours. 6. The fluorescence intensity was obtained using the EnVision (PerkinElmer, Shelton, CT) plate reader using a 405 nm excitation, and 460 and 530 nm emission filters. 7. To assess cell viability (and for data normalization), 4uL of CellTiter-Glo (Promega) was added to the assay plate using the BioRAPTR dispenser and incubated at room temperature for 30 min. 8. Luminescence signal was obtained using the ViewLux microplate reader (PerkinElmer) using a clear emission mirror, and a 15 sec exposure time, 1x binning settings.
Potency is the fitted concentration of half-maximal effect.

Compound | Potency
CC1=CC2CC[C@@H]3[C@@H](C)C[C@H](C)[C@@H](C1)N23 (stereo partly specified) | inactive
CO[C@@H](/C=C/CC/C=C/C(=O)O)[C@@H](O)[C@H](C)/C=C(\C)[C@@H](O)[C@H](C)C(=O)CCCC1CC(=O)NC(=O)C1 | inactive
NCCc1ccccc1 | inactive
CNCCc1ccccc1 | inactive
CNCCc1c[nH]c2ccccc12 | inactive
COc1ccc2c(c1)[nH]c1c(C)nccc12 | 17.2 µM (active)
CCC(=O)CCCCC[C@@H]1NC(=O)[C@H]2CCCCN2C(=O)[C@H]([C@@H](C)CC)NC(=O)[C@H](Cc2cn(OC)c3ccccc23)NC1=O | inactive
CCCCC[C@@H]1OC(=O)[C@@H](C)N(C)C(=O)[C@H](CCCCC)OC(=O)C(C)N(C)C(=O)[C@H](CCCCC)OC(=O)[C@@H](C)N(C)C(=O)[C@H](CCCCC)OC(=O)C(C)N(C)C1=O (stereo partly specified) | 11.8 µM (active)
CCN1C[C@]2(C)CC[C@@H](O)[C@]34C1[C@H](C[C@H]23)C12CCC(CC14)[C@](O)(CO)[C@H]2O (stereo partly specified) | inactive
COc1ccc2c3c([nH]c2c1)C(C)=NCC3 | inactive
COC(=O)C1=C2Nc3ccccc3[C@@]23CCN2CC(C(C)=O)C1C[C@H]23 (stereo partly specified) | inactive
CCCC[C@@H]1CC[C@H]2CCCC(CCC)N12 (stereo partly specified) | inactive
CN1C(=O)[C@]23CC4C(C)(C)[C@@]5(C[C@@]41CN2CC[C@@]3(C)O)C(=O)Nc1c5ccc2c1OC=CC(C)(C)O2 (stereo partly specified) | inactive
CO[C@@H](/C=C/CC/C=C/C(=O)O)[C@@H](O)[C@H](C)[C@@H](O)/C(C)=C/[C@H](C)C(=O)CCCC1CC(=O)NC(=O)C1 | inactive
CC(=O)N[C@H]1CCN2CCC[C@H]12 | inactive
C/C=C1/CN2CC[C@]34C(=Nc5ccccc53)[C@@H]2C[C@@H]1[C@H]4C(=O)OC | inactive
CC[N@@+]1([O-])C[C@]2(C)CC[C@@H](O)[C@@]34C5C[C@H]6CC[C@@]5(C(C[C@H]23)C41)[C@H](O)[C@@]6(O)CO (stereo partly specified) | inactive
CNCCc1ccc(O)cc1 | inactive
COc1ccc(C23Oc4cc(OC)cc(OC)c4[C@](O)([C@H](c4ccccc4)C2C(=O)NCCCCNC(=O)c2ccccc2)[C@@H]3O)cc1 (stereo partly specified) | inactive
CO[C@H](c1ccccc1)[C@H]1NC(=O)C(C)NC(=O)C(C[C@@H](C)CO)N(C)C(=O)[C@@H](C(O)c2cn(C(C)(C)C3CO3)c3ccccc23)NC(=O)C(C(C)C=C(C)C)NC(=O)C(CC(C)C)N(C)C(=O)C(C(C)C)NC1=O (stereo partly specified) | inactive
CCC[C@H]1CC[C@H]2[C@H](C)CCC[C@H]2N1 | inactive
C[C@]12CC(O)C3[C@@H](CCC4C[C@@H](O)CC[C@@]43CO)[C@@]1(O)CCC2C1=CC(=O)OC1 (stereo partly specified) | inactive
O=C(c1ccccc1O)c1[nH]c(Cl)c(Cl)c1-n1c(C(=O)c2ccccc2O)cc(Cl)c1Cl | 1.18 µM (active)
C=C1[C@@H](C)[C@H]2[C@H](Cc3ccccc3)NC(=O)[C@]23OC(=O)/C=C/[C@H](O)CCC[C@@H](C)C/C=C/[C@H]3[C@@H]1O | 2.11 µM (active)
CCN1C[C@]2(C)CC[C@H](O)[C@]34C1C(C[C@H]23)[C@@]12CC[C@H](CC14)[C@](O)(COC(=O)c1ccc(OC)c(OC)c1)[C@H]2O (stereo partly specified) | inactive
CC[C@@H]1CN2CC[C@@]3(O)C(=Nc4cccc(OC)c43)[C@@H]2C[C@@H]1/C(=C\OC)C(=O)OC | inactive

From PubChem BioAssay (NCATS)
